# Test results: the supplement of paper PMC4022240
# ± gives the standard deviation.
# T1: HaloTag-ATRX ADD domain (163-292)
# T1 chain: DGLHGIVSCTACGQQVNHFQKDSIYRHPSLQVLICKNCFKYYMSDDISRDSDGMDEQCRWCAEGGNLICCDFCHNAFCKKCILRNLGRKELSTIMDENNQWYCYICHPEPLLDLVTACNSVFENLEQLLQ
# Columns and labels:
# Assay in all cases: peptide microarray binding signal (635 nm), min-max normalized on array (fraction of array maximum); higher = stronger binding
# Conditions in all cases: peptide region: H2B 7-19
# [1] = molecular target: T1, HaloTag-ATRX ADD domain (163-292)
# Experimental: (§1)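 Histone 13-mer peptides were synthesized as cellulose conjugates with a C-terminal 20-atom PEG linker and printed in triplicate on nitrocellulose. The sequence given is the unmodified backbone; PTMs (Kme1/2/3, Kac, Sph/Tph, Rme/Rme2a/Rme2s, Rcit) are listed in the label and the 'peptide modifications' condition. Slides were probed at 4 °C for 1 h with biotin-labelled (HQ)5-HaloTag reader fusions (ATRX-ADD, ING2-PHD) then streptavidin-Alexa647, or with rabbit histone antibodies then anti-rabbit Alexa647. The mean 635 nm signal of the triplicate spots was scaled 0-1 between the lowest and highest values on each array.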
# [2] = molecular target: HaloTag-ING2 PHD (mouse Ing2 200-280)
# Experimental: as §1
# [3] = molecular target: anti-H3K4me3 antibody ab8580
# Experimental: as §1
# [4] = molecular target: anti-H3K9me3 antibody ab8898
# Experimental: as §1
# [5] = peptide modifications: H2BK11ac, binder concentration: 1:2,000 dilution
# [6] = peptide modifications: H2BK11ac, binder concentration: 1:10,000 dilution
# [7] = peptide modifications: H2BK11ac H2BK15ac H2BK16ac, binder concentration: 1:2,000 dilution
# [8] = peptide modifications: H2BK11ac H2BK15ac H2BK16ac, binder concentration: 1:10,000 dilution
# [9] = peptide modifications: H2BK11ac H2BK16ac, binder concentration: 1:2,000 dilution
# [10] = peptide modifications: H2BK11ac H2BK16ac, binder concentration: 1:10,000 dilution
# [11] = peptide modifications: H2BK12ac H2BS14ph H2BK15ac H2BK16ac, binder concentration: 1:2,000 dilution
# [12] = peptide modifications: H2BK12ac H2BS14ph H2BK15ac H2BK16ac, binder concentration: 1:10,000 dilution
# [13] = peptide modifications: H2BK11ac H2BS14ph H2BK16ac, binder concentration: 1:2,000 dilution
# [14] = peptide modifications: H2BK11ac H2BS14ph H2BK16ac, binder concentration: 1:10,000 dilution
# [15] = peptide modifications: H2BK12ac H2BK15ac H2BK16ac, binder concentration: 1:2,000 dilution
# [16] = peptide modifications: H2BK12ac H2BK15ac H2BK16ac, binder concentration: 1:10,000 dilution
# [17] = peptide modifications: H2BK16ac, binder concentration: 1:2,000 dilution
# [18] = peptide modifications: H2BK16ac, binder concentration: 1:10,000 dilution
# [19] = peptide modifications: H2BK12ac H2BS14ph H2BK15ac, binder concentration: 1:2,000 dilution
# [20] = peptide modifications: H2BK12ac H2BS14ph H2BK15ac, binder concentration: 1:10,000 dilution
# [21] = peptide modifications: H2BK15ac H2BK16ac, binder concentration: 1:2,000 dilution
# [22] = peptide modifications: H2BK15ac H2BK16ac, binder concentration: 1:10,000 dilution
# [23] = peptide modifications: H2BS14ph H2BK15ac H2BK16ac, binder concentration: 1:2,000 dilution
# [24] = peptide modifications: H2BS14ph H2BK15ac H2BK16ac, binder concentration: 1:10,000 dilution
binder,measurement,setting,value
APAPKKGSKKAVT [H2B 7-19 A P A P Kac K G S K K A V T],peptide microarray binding signal,"[1]; peptide modifications: H2BK11ac, binder concentration: 50 nM",0.00367 ± 0.00044
same,peptide microarray binding signal,"[1]; peptide modifications: H2BK11ac, binder concentration: 500 nM",0.00667 ± 0.0024
same,peptide microarray binding signal,"[2]; peptide modifications: H2BK11ac, binder concentration: 10 nM",0.00227 ± 7.3e-05
same,peptide microarray binding signal,"[2]; peptide modifications: H2BK11ac, binder concentration: 100 nM",0.00432 ± 0.00029
same,peptide microarray binding signal,[3]; [5],0.000264 ± 1.1e-05
same,peptide microarray binding signal,[3]; [6],0.000628 ± 6.7e-06
same,peptide microarray binding signal,[4]; [5],0.000408
same,peptide microarray binding signal,[4]; [6],0.000519 ± 5.6e-06
APAPKKGSKKAVT [H2B 7-19 A P A P Kac K G S Kac Kac A V T],peptide microarray binding signal,"[1]; peptide modifications: H2BK11ac H2BK15ac H2BK16ac, binder concentration: 50 nM",0.005642 ± 4e-05
same,peptide microarray binding signal,"[1]; peptide modifications: H2BK11ac H2BK15ac H2BK16ac, binder concentration: 500 nM",0.0203 ± 0.002
same,peptide microarray binding signal,"[2]; peptide modifications: H2BK11ac H2BK15ac H2BK16ac, binder concentration: 10 nM",0.00776 ± 0.00056
same,peptide microarray binding signal,"[2]; peptide modifications: H2BK11ac H2BK15ac H2BK16ac, binder concentration: 100 nM",0.0162 ± 0.0017
same,peptide microarray binding signal,[3]; [7],0.0139 ± 0.0047
same,peptide microarray binding signal,[3]; [8],0.00245 ± 0.0001
same,peptide microarray binding signal,[4]; [7],0.00378 ± 0.00028
same,peptide microarray binding signal,[4]; [8],0.00254 ± 0.0001
APAPKKGSKKAVT [H2B 7-19 A P A P Kac K G S K Kac A V T],peptide microarray binding signal,"[1]; peptide modifications: H2BK11ac H2BK16ac, binder concentration: 50 nM",0.00401 ± 5.5e-05
same,peptide microarray binding signal,"[1]; peptide modifications: H2BK11ac H2BK16ac, binder concentration: 500 nM",0.0108 ± 0.00051
same,peptide microarray binding signal,"[2]; peptide modifications: H2BK11ac H2BK16ac, binder concentration: 10 nM",0.00788 ± 0.0021
same,peptide microarray binding signal,"[2]; peptide modifications: H2BK11ac H2BK16ac, binder concentration: 100 nM",0.00751 ± 0.00032
same,peptide microarray binding signal,[3]; [9],0.00815 ± 0.00023
same,peptide microarray binding signal,[3]; [10],0.00108 ± 1.9e-05
same,peptide microarray binding signal,[4]; [9],0.00178 ± 9e-05
same,peptide microarray binding signal,[4]; [10],0.00133 ± 4.6e-05
APAPKKGSKKAVT [H2B 7-19 A P A P K Kac G Sph Kac Kac A V T],peptide microarray binding signal,"[1]; peptide modifications: H2BK12ac H2BS14ph H2BK15ac H2BK16ac, binder concentration: 50 nM",0.00257 ± 9.2e-05
same,peptide microarray binding signal,"[1]; peptide modifications: H2BK12ac H2BS14ph H2BK15ac H2BK16ac, binder concentration: 500 nM",0.00224 ± 5e-05
same,peptide microarray binding signal,"[2]; peptide modifications: H2BK12ac H2BS14ph H2BK15ac H2BK16ac, binder concentration: 10 nM",0.005013 ± 2.5e-05
same,peptide microarray binding signal,"[2]; peptide modifications: H2BK12ac H2BS14ph H2BK15ac H2BK16ac, binder concentration: 100 nM",0.00213 ± 9.1e-05
same,peptide microarray binding signal,[3]; [11],0.000793 ± 0.00015
same,peptide microarray binding signal,[3]; [12],0.000799 ± 8.3e-06
same,peptide microarray binding signal,[4]; [11],0.000423 ± 8.2e-06
same,peptide microarray binding signal,[4]; [12],0.0011 ± 4e-05
APAPKKGSKKAVT [H2B 7-19 A P A P Kac K G Sph K Kac A V T],peptide microarray binding signal,"[1]; peptide modifications: H2BK11ac H2BS14ph H2BK16ac, binder concentration: 50 nM",0.00207 ± 8.4e-05
same,peptide microarray binding signal,"[1]; peptide modifications: H2BK11ac H2BS14ph H2BK16ac, binder concentration: 500 nM",0.00281 ± 2.2e-05
same,peptide microarray binding signal,"[2]; peptide modifications: H2BK11ac H2BS14ph H2BK16ac, binder concentration: 10 nM",0.00227 ± 3.4e-05
same,peptide microarray binding signal,"[2]; peptide modifications: H2BK11ac H2BS14ph H2BK16ac, binder concentration: 100 nM",0.00128 ± 1.3e-05
same,peptide microarray binding signal,[3]; [13],0.000396 ± 1.2e-05
same,peptide microarray binding signal,[3]; [14],0.000514 ± 5.5e-06
same,peptide microarray binding signal,[4]; [13],0.000242 ± 6.7e-06
same,peptide microarray binding signal,[4]; [14],0.000461 ± 8.7e-06
APAPKKGSKKAVT [H2B 7-19 A P A P K Kac G S Kac Kac A V T],peptide microarray binding signal,"[1]; peptide modifications: H2BK12ac H2BK15ac H2BK16ac, binder concentration: 50 nM",0.00505 ± 0.00068
same,peptide microarray binding signal,"[1]; peptide modifications: H2BK12ac H2BK15ac H2BK16ac, binder concentration: 500 nM",0.00719 ± 0.0027
same,peptide microarray binding signal,"[2]; peptide modifications: H2BK12ac H2BK15ac H2BK16ac, binder concentration: 10 nM",0.00621 ± 0.0005
same,peptide microarray binding signal,"[2]; peptide modifications: H2BK12ac H2BK15ac H2BK16ac, binder concentration: 100 nM",0.00631 ± 0.00038
same,peptide microarray binding signal,[3]; [15],0.00068 ± 9e-05
same,peptide microarray binding signal,[3]; [16],0.001541 ± 1.5e-05
same,peptide microarray binding signal,[4]; [15],0.00104 ± 4.9e-05
same,peptide microarray binding signal,[4]; [16],0.00133 ± 4e-05
APAPKKGSKKAVT [H2B 7-19 A P A P K K G S K Kac A V T],peptide microarray binding signal,"[1]; peptide modifications: H2BK16ac, binder concentration: 50 nM",0.00392 ± 4.6e-05
same,peptide microarray binding signal,"[1]; peptide modifications: H2BK16ac, binder concentration: 500 nM",0.0109 ± 0.00096
same,peptide microarray binding signal,"[2]; peptide modifications: H2BK16ac, binder concentration: 10 nM",0.0037 ± 0.00013
same,peptide microarray binding signal,"[2]; peptide modifications: H2BK16ac, binder concentration: 100 nM",0.00617 ± 0.00026
same,peptide microarray binding signal,[3]; [17],0.00417 ± 0.00052
same,peptide microarray binding signal,[3]; [18],0.00097 ± 9.9e-06
same,peptide microarray binding signal,[4]; [17],0.000966 ± 4.4e-05
same,peptide microarray binding signal,[4]; [18],0.00144 ± 7.5e-05
APAPKKGSKKAVT [H2B 7-19 A P A P K Kac G Sph Kac K A V T],peptide microarray binding signal,"[1]; peptide modifications: H2BK12ac H2BS14ph H2BK15ac, binder concentration: 50 nM",0.00266 ± 0.00014
same,peptide microarray binding signal,"[1]; peptide modifications: H2BK12ac H2BS14ph H2BK15ac, binder concentration: 500 nM",0.00105 ± 0.00012
same,peptide microarray binding signal,"[2]; peptide modifications: H2BK12ac H2BS14ph H2BK15ac, binder concentration: 10 nM",0.00221 ± 5.8e-05
same,peptide microarray binding signal,"[2]; peptide modifications: H2BK12ac H2BS14ph H2BK15ac, binder concentration: 100 nM",0.00241 ± 8e-05
same,peptide microarray binding signal,[3]; [19],7.55e-05 ± 1.7e-06
same,peptide microarray binding signal,[3]; [20],0.000571 ± 1.1e-05
same,peptide microarray binding signal,[4]; [19],0.000362 ± 1.3e-05
same,peptide microarray binding signal,[4]; [20],0.00075 ± 2.1e-05
APAPKKGSKKAVT [H2B 7-19 A P A P K K G S Kac Kac A V T],peptide microarray binding signal,"[1]; peptide modifications: H2BK15ac H2BK16ac, binder concentration: 50 nM",0.00539 ± 7.7e-05
same,peptide microarray binding signal,"[1]; peptide modifications: H2BK15ac H2BK16ac, binder concentration: 500 nM",0.00995 ± 0.00033
same,peptide microarray binding signal,"[2]; peptide modifications: H2BK15ac H2BK16ac, binder concentration: 10 nM",0.0115 ± 0.00069
same,peptide microarray binding signal,"[2]; peptide modifications: H2BK15ac H2BK16ac, binder concentration: 100 nM",0.0164 ± 0.004
same,peptide microarray binding signal,[3]; [21],0.00217 ± 0.0011
same,peptide microarray binding signal,[3]; [22],0.00131 ± 5.7e-05
same,peptide microarray binding signal,[4]; [21],0.00133 ± 5.4e-05
same,peptide microarray binding signal,[4]; [22],0.00185 ± 6.1e-05
APAPKKGSKKAVT [H2B 7-19 A P A P K K G Sph Kac Kac A V T],peptide microarray binding signal,"[1]; peptide modifications: H2BS14ph H2BK15ac H2BK16ac, binder concentration: 50 nM",0.00307 ± 0.00018
same,peptide microarray binding signal,"[1]; peptide modifications: H2BS14ph H2BK15ac H2BK16ac, binder concentration: 500 nM",0.00848 ± 0.00083
same,peptide microarray binding signal,"[2]; peptide modifications: H2BS14ph H2BK15ac H2BK16ac, binder concentration: 10 nM",0.00525 ± 0.00091
same,peptide microarray binding signal,"[2]; peptide modifications: H2BS14ph H2BK15ac H2BK16ac, binder concentration: 100 nM",0.00312 ± 7.5e-05
same,peptide microarray binding signal,[3]; [23],0.00427 ± 0.00019
same,peptide microarray binding signal,[3]; [24],0.00108
same,peptide microarray binding signal,[4]; [23],0.000876 ± 3.2e-05
same,peptide microarray binding signal,[4]; [24],0.00104 ± 1.1e-05
